# Results from ChEMBL document CHEMBL4513160, “CO-ADD screening of MMV (CH) - Small Polar Library”.
# Among all 21,000 compounds or so, fewer than 10 showed an effect of 50% or more. A selection follows. Results with a measured potency or affinity are listed apart.
# System: Acinetobacter baumannii
# Settings: Concentration 300 ug.mL-1; ASSAY_TEST Inhibition of Bacterial Growth; detection method Absorption (OD600); MEDIA CAMHB; plate type 384well; NBS; CORNING #3640; time 18 hr
row,SMILES,Inhibition [%]
1,CC(C)Oc1ncc(C(=O)N2CCC(O)CC2)cc1Cl,1.14
2,C[C@H](N)c1cccc(OCCN(C)C)c1,5.56
3,C[C@@H]1CN(CCC(=O)NC2CCCC2)CC[C@]1(C)O,3.95
4,O=S(=O)(CCN1CCN(c2nccs2)CC1)C(F)(F)F,11.95
5,CS(=O)(=O)C[C@H]1CCCN1,4.73
6,CN(C(=O)c1ccc2c(c1)NC(=O)CS2)C1CCCC1,10.76
7,CN(C(=O)CCn1cccn1)C1CCS(=O)(=O)C1 (configuration not stated),0.97
8,NCCNS(=O)(=O)c1ccc(F)cc1C(F)(F)F,9.19
9,CCn1cc(Br)c(C(C)=O)n1,15.72
10,CCc1nccn1CCNC(=O)Cc1nonc1C,6.19
11,O=C(Nc1ncccc1O)c1cnns1,5.13
12,CN(C)CC[C@H](O)c1cccs1,11.43
13,Cc1occc1C(=O)N1CCC(NC(=O)C2CC2)CC1,4.82
14,CC(=O)c1cccc(COC(=O)c2cccnc2)c1,12
15,CC(C)c1noc(CN(C)C(=O)C2=NNC(=O)CC2)n1,-1.48
16,CSCC(=O)N1CCN(S(=O)(=O)N2CCOCC2)CC1,-0.38
17,CCSc1nccc(N)n1,18.01
18,CS(=O)(=O)NCCc1nc2c(s1)CCCC2,6.5
19,CNC(=O)c1cccc(NCc2cccnc2)n1,1.67

row,SMILES,Inhibition [%]
1,CCN(C(=O)C(C)O)C1CCCCC1 (configuration not stated),7.15
2,CN(Cc1ccc(Oc2ccccc2)cc1)C(=O)CN,13.35
3,Cn1cc(S(=O)(=O)NCc2ccco2)cn1,-0.88
4,O=C1CCCc2sccc2N1,14.86
5,CCCS(=O)(=O)N1C[C@@H](CN(C)CCO)[C@@H](CO)C1,1.24
6,CNC(=O)c1ccc(CNC(=O)c2ccoc2C)cc1,5.87
7,COc1ccc(NC2CC(=O)N(C)C2=O)cc1OC (configuration not stated),5.58
8,CCN1CCCC1CNC(=O)c1csc(NC(C)=O)n1 (configuration not stated),-0.07
9,NCC(=O)NCCN1CCCCC1,9.69
10,CCn1nnnc1NCc1sccc1C,11.07
11,CCOc1ncccc1C(=O)OC(C)C(=O)NC1CC1 (configuration not stated),0.66
12,O=C(Nc1cccc(Cl)c1Cl)C1CCS(=O)(=O)C1 (configuration not stated),-2.85
13,CC(=O)c1cc[nH]c(=O)c1,3.77
14,O=C(CNC1CC1)NC[C@H]1CCc2ccccc2O1,0.42
15,Cc1ccc(CN(C)CC(=O)NCCC#N)o1,4.14
16,COc1ccc(CC(=O)NCC(C)C)c(OC)c1,9.02
17,CCCn1nnnc1CSCc1ccccn1,1.73
18,CCCOc1ccc2c(c1)CCN(C(=O)C(C)N)C2 (configuration not stated),14.38
